VP16 counter: inhibits Gal4-VP16 luciferase reporter, ROR gamma counter-screen; Drosophila S2 Gal4-VP16 UAS-luciferase, luminescence, 20 h; Potency, µM (doses to about 53.6 µM), without a hit: at the top dose activity, negative = inhibition, hits mostly inhibitors; 310,000 tested, 3.5% active; AID 2546;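 note: Gal4-VP16 expression switched on by copper sulfate through the metallothionein promoter; potency is the fitted concentration of half-maximal effect; nearly all actives have a fitted effect of over 50% in size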
TrxR1 inh: inhibitors of rat thioredoxin reductase 1; O89049; recombinant rTrxR1, NADPH fluorescence consumption, selenite substrate; Potency, µM (series often up to 114 µM), inactives show at the highest dose activity change, negative = inhibition, actives largely listed as inhibitors; 390,000 tested, 1% active; AID 588453; note: potency is the fitted concentration of half-maximal effect; nearly all actives have a fitted effect of over 65% in size
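Rat TrxR1 (90 nM in the dispensed reagent) was pre-reduced with 400 uM NADPH for 5 min at room temperature, then incubated with compound for 15 min. After 400 uM selenite was added, NADPH fluorescence (Ex 340/Em 450 nm) was followed for 8 min.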
Coupling enz: inhibits coupling enzyme system, counter-screen for aldolase hits. coupling enzyme system counterscreen, AmpLite Red fluorescence. AID 2472. 290,000 tested, 0.67% active. activity change, negative = inhibition, % at 58.2 µM, hits read low; in the data active = activity change below about -30%
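Final compound at 57.5 uM, incubated 10 min at RT with coupling enzyme reagent (glyceraldehyde-3-phosphate), then 20 min with substrate and AmpLite Red detection. Fluorescence read at 525/598 nm; tests interference with the coupling assay, not aldolase inhibition.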
TrxR1 substrate: rat thioredoxin reductase 1 substrate activity; O89049; Potency, µM (series often up to 114 µM), inactives show at the top dose activity change, negative = substrate turnover; AID 588456; 390,000 tested, 0.01% active; purified TrxR1 substrate turnover, NADPH consumption readout; note: potency is the fitted concentration of half-maximal effect; nearly all actives have a fitted effect of over 50% in size
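Rat TrxR1, dispensed at 90 nM, was prereduced with 400 uM NADPH (final) for 5 min at ~22 deg C, then incubated with compound 15 min before 400 uM selenite. A first-read NADPH fluorescence drop versus no-compound background flagged substrates.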
RORg inh: blocks mouse ROR gamma transcriptional activity | Drosophila S2 Gal4-RORgamma UAS-luciferase reporter, 20 h | Potency, µM (series often up to 53.6 µM), inactives show at the highest dose activity change, negative = inhibition, usual class: inhibitors | 310,000 tested, 5.4% active; note: potency is the fitted concentration of half-maximal effect; nearly all actives have a fitted effect of over 60% in size
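Drosophila S2 cells stably expressing Gal4-DBD/mouse RORγ fusion under metallothionein promoter plus UAS-luciferase; compound 1 h, then 700 uM CuSO4 induction for 20 h at ambient temperature; inhibition read as reduced luminescence.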
GALK inhibitor: galactokinase (human) inhibition; Purified GALK, Kinase-Glo residual ATP luminescence; AID 1868; P51570; Potency, µM (top dose mostly 57.5 µM), without a hit: at the highest dose activity change, negative = inhibition, hits mostly inhibitors; 270,000 tested, 0.007% active; note: potency is the fitted concentration of half-maximal effect
Target sequence (P51570 whole entry, looked up): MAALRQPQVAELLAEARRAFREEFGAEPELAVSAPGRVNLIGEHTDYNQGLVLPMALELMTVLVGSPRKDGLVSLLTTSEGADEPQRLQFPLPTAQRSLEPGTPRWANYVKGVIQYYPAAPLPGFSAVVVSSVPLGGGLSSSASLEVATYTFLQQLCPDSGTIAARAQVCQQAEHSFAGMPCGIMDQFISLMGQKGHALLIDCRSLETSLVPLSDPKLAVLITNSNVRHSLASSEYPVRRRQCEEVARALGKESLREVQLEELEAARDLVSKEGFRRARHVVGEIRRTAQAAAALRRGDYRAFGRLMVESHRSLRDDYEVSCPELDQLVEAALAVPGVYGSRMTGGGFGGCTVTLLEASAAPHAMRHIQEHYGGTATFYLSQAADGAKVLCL
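ATP-depletion format; final 35 uM ATP, 100 uM D-galactose, 5 nM enzyme; pH 8.0 HEPES/Mg2+ buffer; 60 min RT; luminescence read 10 min after detection reagent.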
An asterisk follows results filed as active; [ ] = remark or other dose. A selection: hits, their analogues and other compounds. The true share with any hit is near 5.9%. Unless noted, calls come from the whole dose curve; as a rule, active = well fitted curve in the direction sought with a large enough effect; inconclusive = small, poorly fitted or top-dose-only effect, or another doubt; inactive = no such curve, though single readings can be large; an effect the other way counts as inactive or inconclusive. % is set by controls: 0 for no effect and ±100 for the full control effect.

Screening O=C(N/N=C/c1ccc([N+](=O)[O-])o1)c1cc(-c2ccc(-c3ccccc3)cc2)nc2ccccc12 returned VP16 counter 1.1µM*, TrxR1 inh inconclusive, Coupling enz -4, TrxR1 substrate 7%, RORg inh 0.71µM* and GALK inhibitor 0%.
Cc1cc(C)c(OCCn2ccnc2)c(C)c1 was read as VP16 counter -10%, TrxR1 inh 20%[11.4 µM], Coupling enz 1, TrxR1 substrate 5%, RORg inh -30% and GALK inhibitor -4%.
For CCOC(=O)c1cccc(NC(=S)NCc2ccc(C)cc2)c1 the results were VP16 counter inconclusive, TrxR1 inh 25%[11.4 µM], Coupling enz -3, TrxR1 substrate 5%[11.4 µM], RORg inh 10µM* and GALK inhibitor 0%.
Screening CC(C)(C)C1CCc2c(sc(NC(=O)Cn3nnc(-c4ccccc4F)n3)c2C#N)C1 (stereo not given) returned TrxR1 inh 8% and TrxR1 substrate -7%.
For CCc1cc(-c2n[nH]c(C)c2Oc2ccc(C(C)C)cc2)c(O)cc1O the results were VP16 counter inconclusive, TrxR1 inh 4%, Coupling enz -5, TrxR1 substrate -8%, RORg inh 7.1µM* and GALK inhibitor -4%.
CN1CCN(C(=S)NC(=O)/C=C/c2ccccc2Cl)CC1 was read as VP16 counter inconclusive, TrxR1 inh 13%[57.1 µM], Coupling enz 0, TrxR1 substrate 7%[57.1 µM], RORg inh 2.5µM* and GALK inhibitor -3%.
Screening CCOC(=O)c1cccc(-n2c(-c3ccc(OC)cc3)nc3nc4ccccc4nc32)c1 returned VP16 counter 0%, Coupling enz 3, RORg inh 0% and GALK inhibitor 4%.
Screening Cc1cccc(N2CC(O)(c3cccs3)[N+]3=C2CCCC3)c1C (stereo not given) returned VP16 counter 35µM*, TrxR1 inh 16%[57.1 µM], Coupling enz 0, TrxR1 substrate 0%[57.1 µM], RORg inh 8% and GALK inhibitor 7%.
For C/C(CCc1oc2ccc(Br)cc2c1-c1ccc(C)o1)=N/O the results were VP16 counter -8%, TrxR1 inh 18µM*, Coupling enz 0, TrxR1 substrate 5% and RORg inh 26%.
For COc1ccc(C(=O)Nc2nc3ccc(S(C)(=O)=O)cc3s2)cc1 the results were VP16 counter -2%, TrxR1 inh -9%, Coupling enz 5, TrxR1 substrate 6%, RORg inh 14% and GALK inhibitor -2%.
Cc1[nH]cc(Br)c(=O)c1Oc1ncc(C(F)(F)F)cc1Cl was read as VP16 counter -2%, TrxR1 inh 14%, Coupling enz 1, TrxR1 substrate 5%, RORg inh inconclusive and GALK inhibitor -7%.
Cc1ccccc1NC(=O)C1CCN(S(=O)(=O)c2c(C)noc2/C=C/c2ccco2)CC1 was read as TrxR1 inh -22% and TrxR1 substrate -11%.
`Cc1cccc(NC(=O)Nc2cc(C)cc(C)n2)c1` gave VP16 counter -21%, TrxR1 inh 9%, Coupling enz 3, TrxR1 substrate 1%, RORg inh 20% and GALK inhibitor -2%.
For c1ccc(COc2ccc(-c3sc(Nc4ccccc4)n[n+]3-c3ccccc3)cc2)cc1 the results were VP16 counter inconclusive, Coupling enz 0 and RORg inh -31%.
`Cc1cc(F)ccc1NC(=S)NC1CCCC1` gave VP16 counter 10µM*, TrxR1 inh 17%, Coupling enz 0, TrxR1 substrate 9%, RORg inh 6.3µM* and GALK inhibitor 4%.
`N#Cc1ccccc1NC(=S)NC(=O)c1cccnc1` gave TrxR1 inh 3.5µM*, Coupling enz 1, TrxR1 substrate 10%[57.1 µM] and GALK inhibitor 4%.
For COc1cccc(/C=N/NC(=O)C(C)n2nnc3ccccc32)c1 (stereo not given) the results were VP16 counter -3%, TrxR1 inh -3%[57.1 µM], Coupling enz -2, TrxR1 substrate 4%[57.1 µM], RORg inh -15% and GALK inhibitor 2%.
`O=C(O)C(c1ccccc1)C(O)c1ccc2c(c1)OCO2` (stereo not given) gave TrxR1 inh 13% and TrxR1 substrate 5%.
Screening CN1CCN(c2ccc(Nc3c4ccccc4nc4ccccc34)cc2)CC1 returned VP16 counter 10µM*, Coupling enz -6 and RORg inh -44%.
Cc1ccccc1N=Cc1ccc[nH]1 was read as TrxR1 inh 4% and TrxR1 substrate -4%.
CCn1c2ccccc2c2cc(/C=N/NC(=O)c3ccccc3)ccc21 was read as VP16 counter inconclusive, TrxR1 inh 79%, Coupling enz -1, TrxR1 substrate 107%, RORg inh 8.9µM* and GALK inhibitor -3%.
S=C(N/N=C1\CCc2ccccc21)NC1CCCCC1 was read as VP16 counter 5.6µM*, TrxR1 inh -9%, Coupling enz -1, TrxR1 substrate -5%, RORg inh 1µM* and GALK inhibitor 6%.
For Oc1c(I)cc(I)c2cccnc12 the results were VP16 counter 4.5µM*, TrxR1 inh -21%, Coupling enz -12, TrxR1 substrate 12% and RORg inh 2.5µM*.
O=C(CSc1nnc(-c2ccncc2)n1Cc1ccco1)Nc1ccccc1Cl was read as VP16 counter 13%, TrxR1 inh 17%[57.1 µM], Coupling enz 7, TrxR1 substrate 8%[57.1 µM], RORg inh inconclusive and GALK inhibitor 7%.
`Cc1cc(-c2n[nH]c(=S)n2/N=C/c2cccc(O)c2)n[nH]1` gave VP16 counter 0%, TrxR1 inh -22%, Coupling enz 1, TrxR1 substrate -3%, RORg inh 3% and GALK inhibitor 1%.
CC(=O)Nc1ccc(S(=O)(=O)NCC(=O)OCC(=O)Nc2sccc2C(N)=O)cc1 was read as TrxR1 inh 28% and TrxR1 substrate 10%.
